Only some compounds are listed: those with a hit (about 6.6% of all), similar ones and a draw of the others.
Bead autofluor: compound fluorescence in toxin protease inhibitor counterscreen; compound autofluorescence counterscreen, microsphere flow cytometry; active compounds read high; fluorescence intensity (concentration not given with the values); 360,000 compounds, 3.1% hits; AID 624483; in the data active = fluorescence intensity above about 16000; inconclusive = no clear call, values can overlap the other calls
GDH-TPI counter-1: GDH-TPI coupled enzyme inhibition counter-screen. GDH-TPI coupled enzyme counterscreen, NADH absorbance. inhibition, % at 4.8 µM. 360,000 compounds, 1.2% hits. AID 588335; in the data active = inhibition above about 30%;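 note: 0% = DMSO wells and 100% = wells lacking the enzyme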
Mtb FBA inh: inhibitors of M. tuberculosis fructose-bisphosphate aldolase; purified M. tuberculosis FBA, fluorescence read-out; P9WQA3; 360,000 compounds, 2.3% hits; inhibition, % at 1 µM;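 note: 0% = vehicle and 100% = reference inhibitor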
Target sequence (P9WQA3 whole entry, looked up): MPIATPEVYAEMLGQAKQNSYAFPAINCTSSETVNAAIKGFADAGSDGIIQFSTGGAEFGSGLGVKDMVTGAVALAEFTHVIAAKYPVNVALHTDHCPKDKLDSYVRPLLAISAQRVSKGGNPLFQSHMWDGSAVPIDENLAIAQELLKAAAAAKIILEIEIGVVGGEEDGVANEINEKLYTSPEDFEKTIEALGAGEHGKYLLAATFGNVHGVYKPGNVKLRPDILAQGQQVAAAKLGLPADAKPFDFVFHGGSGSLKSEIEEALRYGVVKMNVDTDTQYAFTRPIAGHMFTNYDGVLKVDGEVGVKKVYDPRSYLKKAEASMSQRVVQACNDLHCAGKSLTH
BoNT-A LC inh2: BoNT A light chain protease inhibition; inhibition, % at 10 µM; multiplex microsphere protease substrate cleavage, flow cytometry; 360,000 compounds, 0.17% hits; in the data active = inhibition above about 30%; inconclusive = no clear call, values can overlap the other calls; note: plate controls were buffer without enzyme for full effect and enzyme alone for no effect
Anthrax LF prot: inhibitors of Bacillus anthracis lethal factor protease; P15917; multiplex microsphere protease cleavage assay, LF; inhibition, % at 10 µM; 360,000 compounds, 0.12% hits; in the data active = inhibition above about 30%; inconclusive = no clear call, values can overlap the other calls; note: plate controls were buffer without enzyme for full effect and enzyme alone for no effect
BoNT-F LC inh: BoNT F light chain protease inhibition; Multiplex microsphere protease cleavage assay, flow cytometry; inhibition, % at 10 µM; 360,000 compounds, 0.22% hits; AID 588497; in the data active = inhibition above about 35%, passing the limit was not always enough; inconclusive = no clear call, values can overlap the other calls; note: plate controls were buffer without enzyme for full effect and enzyme alone for no effect
Mtb FBA inh conf: confirmation of M. tuberculosis fructose-bisphosphate aldolase inhibitors. shares compounds with Mtb FBA inh. purified M. tuberculosis FBA, fluorescence read-out. inhibition, % at 1 µM. 5,600 compounds, 78% hits. AID 651616;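 note: 0% = vehicle wells and 100% = reference inhibitor wells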
GDH-TPI counter-2: counter-screen for M. tuberculosis FBA inhibitors: GDH-TPI coupled enzyme inhibition; AID 652141; shares compounds with Mtb FBA inh; GDH-TPI coupled enzyme counterscreen, fluorescence; 5,600 compounds, 81% hits; inhibition, % at 1 µM; in the data active = inhibition above about 10%
GDH-TPI dose: GDH-TPI dose response counter-screen for Mtb FBA. 170 compounds, 79% hits. IC50, µM. shares compounds with Mtb FBA inh. GDH-TPI coupled enzyme assay, fluorescence, artifact counterscreen; call rule not given here
* = called active by the depositor; u = inconclusive; x = no result shown; + = active, no number. Cut-off read from the data, not from the text of the source, unless noted: active = inhibition above about 27%; inactive = the rest.

SMILES | Bead autofluor | GDH-TPI counter-1 | Mtb FBA inh | BoNT-A LC inh2 | Anthrax LF prot | BoNT-F LC inh | Mtb FBA inh conf | GDH-TPI counter-2 | others
CCn1c(SC)nnc1-c1ccc(S(=O)(=O)N2CCCCC2)cc1 | 14386 | 10 | 28* | 8 | -7 | 7 | 42* | 34*
COc1ccc2oc(C(=O)OCC(=O)NC(C)c3ccccc3)c(C)c2c1 (centres undefined) | 6045 | -1 | 39* | -3 | 1 | -5 | 127* | 85*
CN(C)CCNC(=O)c1coc(=O)c(Br)c1 | 2758 | 10 | 66* | 0 | 3 | -4 | + | +
CCOCCCNC(=O)c1ccc(N2CCCC2)c(NS(=O)(=O)c2ccc(C)cc2)c1 | 4213 | 4 | 2 | -1 | -6 | -3 | x | x
Cc1ccc(Cn2nnnc2CN2CCC(NC(=O)c3ccc(Br)cc3)CC2)cc1 | 5807 | 2 | 2 | -1 | 2 | 1 | x | x
CC1(C(=O)Nc2ccccc2)Cc2c(-c3ccc4c(c3)OCO4)ccnc2O1 (centres undefined) | 3445 | 4 | 48* | 0 | 0 | 0 | 24 | 10 | GDH-TPI dose=4.5*
CCOc1c2ccc(C(=O)NCc3ccc(C)cc3)cc2nn1CC | 2977 | 12 | 67* | 0 | 4 | 1 | 67* | 45*
Cc1oc2c(c(C)cc3oc(=O)c(CC(=O)N[C@@H](CC(C)C)C(=O)O)c(C)c32)c1C | 3136 | 11 | 31* | 1 | 10 | 6 | 85* | 64*
COC(=O)Cc1cc(=O)n2c(nc3ccccc32)[nH]1 | 3970 | 14 | 65* | -3 | 1 | u | 35* | 18*
CCOC(=O)c1cnc2c(-c3ccc(Cl)cc3)cnn2c1C | 2502 | 1 | -2 | 0 | -1 | 3 | x | x
CCN(CC)S(=O)(=O)c1ccc(N2CCCC2)c(C(=O)OCC(=O)Nc2cc(C)on2)c1 | 4490 | 19 | 0 | 0 | 4 | 2 | x | x
O=C(CCNc1cccc(F)c1)c1cc2ccccc2o1 | 3368 | 3 | 28* | 0 | -1 | 3 | 4 | -5
COc1ccc(NC(=O)CN2c3cccc4cccc(c34)S2(=O)=O)cc1OC | 2908 | 4 | 1 | 0 | -3 | 2 | x | x
CC(C)n1nc(Cc2cccc3ccccc23)c(C#N)c1N | 4302 | 3 | 5 | 0 | -3 | 12 | x | x
Cc1ccc(Cc2c(C)c(C#N)c3[nH]c4ccccc4n3c2=O)cc1 | 5125 | -5 | 48* | -1 | -3 | 1 | 95* | 65*
Cc1cccc(NC(=S)N2CCC(NC(=O)c3ccco3)CC2)c1 | 4403 | 7 | 2 | 0 | -3 | 1 | x | x
CSc1ccc(C2NC(=O)c3ccccc3N2)cc1 (centres undefined) | 2986 | 4 | 48* | 0 | -3 | 32 | 23 | 16*
CCCCn1c(=O)nc2n(-c3ccccc3)c3ccccc3cc-2c1=O | 11112 | 10 | 46* | 6 | -2 | 11 | 123* | 98*
CCOc1c2ccc(C(=O)NCCc3ccc(C)cc3)cc2nn1CC | 3502 | 1 | 51* | 0 | -6 | -2 | 121* | 105*
Nc1nonc1-n1nnc(C(=O)N/N=C/c2cccc(Cl)c2)c1-c1cccs1 | 5142 | 12 | 1 | -2 | -4 | -5 | x | x
O=C(COc1ccc(Cl)cc1Cl)N/N=C1\CCCc2ccccc21 | 4037 | -7 | 0 | 0 | -4 | 3 | x | x
NS(=O)(=O)c1ccc(NC(=S)NC(=O)c2ccc(Br)o2)cc1 | 3528 | 6 | 0 | -1 | -5 | -5 | x | x
Nc1nc(N2CCCCC2)nc2ccccc12 | 2480 | 13 | 31* | 0 | -4 | -1 | 44* | 37*
CC(=O)NC(c1ccco1)c1cc(Cl)c2ccccc2c1O (centres undefined) | 3917 | 12 | 37* | -1 | -1 | -10 | + | +

High-throughput results (PubChem BioAssay)
